Experimental data as given in PubChem BioAssay (Tox21).
Records with an inconclusive call do not appear. Activity calls are given as the source filed them. Unless noted, calls come from the whole dose curve; as a rule, active = well fitted curve in the direction sought with a large enough effect in the repeat runs; inconclusive = weak or mixed curves; inactive = no such curve, though single readings can be large; an effect the other way counts as inactive or inconclusive.

What was measured:
[1] = qHTS assay to identify small molecule agonists of the peroxisome proliferator-activated receptor delta (PPARd) signaling pathway - cell viability counter screen (AID 743211); note: nearly all actives have a fitted effect of over 55% in size
How it was run: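 Read-out: CellTiter-Glo luminescence, 30 min RT, measured in the same wells as the beta-lactamase reporter. Cells: GeneBLAzer PPAR delta UAS-bla HEK293H, 3000 cells/well, compound exposure 17 h at 37C.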

[2] = molecular target: Peroxisome proliferator-activated receptor delta (Homo sapiens) (UniProt Q03181); test: qHTS assay to identify small molecule agonists of the peroxisome proliferator-activated receptor delta (PPARd) signaling pathway (AID 743212; calls by dose curve)
Peroxisome proliferator-activated receptor delta (Homo sapiens), sequence (Q03181 whole entry, looked up): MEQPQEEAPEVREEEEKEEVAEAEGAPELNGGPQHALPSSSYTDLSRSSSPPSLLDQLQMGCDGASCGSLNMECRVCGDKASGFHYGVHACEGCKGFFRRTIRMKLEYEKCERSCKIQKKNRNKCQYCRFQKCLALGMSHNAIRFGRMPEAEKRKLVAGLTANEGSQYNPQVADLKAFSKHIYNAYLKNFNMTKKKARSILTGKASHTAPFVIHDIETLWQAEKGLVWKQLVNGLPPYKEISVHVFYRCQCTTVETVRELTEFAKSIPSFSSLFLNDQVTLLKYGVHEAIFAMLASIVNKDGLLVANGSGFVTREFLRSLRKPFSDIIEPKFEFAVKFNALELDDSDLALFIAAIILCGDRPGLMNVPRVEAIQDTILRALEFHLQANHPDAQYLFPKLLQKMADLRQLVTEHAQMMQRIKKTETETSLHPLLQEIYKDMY
How it was run: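 GeneBLAzer UAS-bla HEK293H cells carrying a PPARδ construct were exposed to compounds at 37 °C. Beta-lactamase activity was read by FRET fluorescence after 2 h at room temperature with LiveBLAzer B/G substrate.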

[3] = molecular target: Peroxisome proliferator-activated receptor delta (Homo sapiens) (UniProt Q03181); test: qHTS assay to identify small molecule antagonists of the peroxisome proliferator-activated receptor delta (PPARd) signaling pathway (AID 743215; active = well fitted inhibition curve with a large enough effect in the signal ratio in the repeat runs, not every such curve was filed as active; the % refers to the signal ratio; note: series mostly up to about 62 µM)
How it was run: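 PPARd UAS-bla HEK293H cells were pre-incubated 5 h at 37 C, then given test compounds in DMSO plus agonist L165041 (300 nM final). After 17 h at 37 C, beta-lactamase FRET substrate was added; fluorescence read after 2 h at room temperature.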

[4] = molecular target: Bile acid receptor (Homo sapiens) (UniProt Q96RI1); test: qHTS assay to identify small molecule antagonists of the farnesoid-X-receptor (FXR) signaling pathway (AID 743217; active = well fitted inhibition curve with a large enough effect in the signal ratio in the repeat runs, not every such curve was filed as active; the % refers to the signal ratio)
Bile acid receptor (Homo sapiens), sequence (Q96RI1 whole entry, looked up): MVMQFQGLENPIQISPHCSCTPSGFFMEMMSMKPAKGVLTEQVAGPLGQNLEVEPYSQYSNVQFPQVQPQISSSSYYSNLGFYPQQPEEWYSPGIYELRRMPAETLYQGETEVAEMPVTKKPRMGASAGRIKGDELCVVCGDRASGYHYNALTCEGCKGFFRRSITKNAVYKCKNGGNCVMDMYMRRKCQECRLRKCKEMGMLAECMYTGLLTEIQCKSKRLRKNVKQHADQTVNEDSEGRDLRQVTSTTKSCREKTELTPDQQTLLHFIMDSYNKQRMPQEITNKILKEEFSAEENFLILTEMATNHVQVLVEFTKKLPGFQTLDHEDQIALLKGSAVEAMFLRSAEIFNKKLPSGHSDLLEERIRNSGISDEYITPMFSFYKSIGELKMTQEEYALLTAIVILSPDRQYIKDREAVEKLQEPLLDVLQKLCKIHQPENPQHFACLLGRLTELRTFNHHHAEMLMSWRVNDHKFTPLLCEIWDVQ
How it was run: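 FXR-UAS-bla HEK 293T cells pre-incubated 5 h at 37 °C, then exposed to compounds with chenodeoxycholic acid (50 uM final) for 16 h at 37 °C. Beta-lactamase reporter read by LiveBLAzer B/G FRET substrate fluorescence after 2 h at room temperature.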

[5] = qHTS assay to identify small molecule agonists of the farnesoid-X-receptor (FXR) signaling pathway - cell viability counter screen (AID 743218); note: nearly all actives have a fitted effect of over 45% in size
How it was run: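 FXR-UAS-bla HEK 293T cells, plated 5 h at 37 C, were exposed to compounds for 16 h at 37 C. CellTiter-Glo was then added to the same wells as the bla readout; luminescence read after 30 min at room temperature.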

[6] = qHTS assay to identify small molecule antagonists of the farnesoid-X-receptor (FXR) signaling pathway - cell viability counter screen (AID 743221; active = well fitted cell-killing curve with a large enough effect in the repeat runs, not every such curve was filed as active; note: nearly all actives have a fitted effect of over 50% in size)
How it was run: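 HEK 293T FXR-bla cells, 5 h pre-incubation; compound + CDCA 50 uM final, 16 h, 37 C; beta-lactamase FRET read first, then CellTiter-Glo luminescence, 30 min RT.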

[7] = molecular target: Vitamin D3 receptor (Homo sapiens) (UniProt P11473); test: qHTS assay to identify small molecule agonists of the vitamin D receptor (VDR) signaling pathway (AID 743222; calls by dose curve)
Vitamin D3 receptor (Homo sapiens), sequence (P11473 whole entry, looked up): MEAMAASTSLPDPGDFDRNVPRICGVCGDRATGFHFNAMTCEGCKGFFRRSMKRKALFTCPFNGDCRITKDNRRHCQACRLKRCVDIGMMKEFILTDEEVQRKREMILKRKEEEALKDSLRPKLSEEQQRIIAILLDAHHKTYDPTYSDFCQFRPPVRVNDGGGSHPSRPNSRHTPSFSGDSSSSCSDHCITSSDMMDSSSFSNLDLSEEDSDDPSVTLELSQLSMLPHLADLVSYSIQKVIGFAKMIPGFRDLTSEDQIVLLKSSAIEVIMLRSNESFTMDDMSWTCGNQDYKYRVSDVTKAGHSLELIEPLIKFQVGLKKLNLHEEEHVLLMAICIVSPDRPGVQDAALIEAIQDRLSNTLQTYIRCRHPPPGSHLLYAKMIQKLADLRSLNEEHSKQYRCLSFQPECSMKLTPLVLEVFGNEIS
How it was run: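 VDR-bla cells were plated 4 h at 37C/5% CO2, then exposed to compounds in DMSO for 16 h. After LiveBLAzer B/G FRET substrate addition and 2 h at room temperature, beta-lactamase reporter fluorescence was read.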

[8] = molecular target: Vitamin D3 receptor (Homo sapiens) (UniProt P11473); test: qHTS assay to identify small molecule antagonists of the vitamin D receptor (VDR) signaling pathway (AID 743223; active = well fitted inhibition curve with a large enough effect in the signal ratio in the repeat runs, not every such curve was filed as active; the % refers to the signal ratio)
How it was run: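 Beta-lactamase reporter read-out: FRET substrate fluorescence after 2 h at room temperature, following 16 h exposure of VDR-bla cells to test compound plus 3 nM (final) 1alpha,25-dihydroxyvitamin D3 agonist at 37C.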

[9] = qHTS assay to identify small molecule antagonists of the peroxisome proliferator-activated receptor delta (PPARd) signaling pathway - cell viability counter screen (AID 743213); note: nearly all actives have a fitted effect of over 50% in size
How it was run: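 Agonist-stimulated (L165041, 300 nM final) HEK293H PPARd UAS-bla cells are exposed to compounds for 17 h at 37 C, and ATP-based luminescence (CellTiter-Glo) from the same wells reports cytotoxicity.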

[10] = molecular target: Bile acid receptor (Homo sapiens) (UniProt Q96RI1); test: qHTS assay to identify small molecule agonists of the farnesoid-X-receptor (FXR) signaling pathway (AID 743220; active = well fitted activation curve with a large enough effect in the signal ratio in the repeat runs, not every such curve was filed as active; the % refers to the signal ratio)
How it was run: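 Beta-lactamase reporter under UAS control in GeneBLAzer FXR HEK 293T cells (5000/well) measured with LiveBLAzer FRET substrate after 2 h at room temperature. Compound exposure lasted 16 h at 37C.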

Measured: Potency

Cc1c(C)n(CCN(C)C)c2ccc(C(=O)OCCN(C)C)cc12
not listed: [9] | [10]
inactive: all other assays above

C#CC(C)(O)CC(C)C (stereo unspecified)
inactive: [1] | [2] | [3] | [6] | [7] | [8]

NC(=O)c1ncn([C@@H]2O[C@H](CO)[C@@H](O)[C@H]2O)c1O
inactive: [1] | [9] | [3] | [5] | [10] | [6]

CCC(C(=O)NC(N)=O)c1ccccc1 (stereo unspecified)
inactive: [1] | [2] | [4] | [10] | [6]

C=CCOc1nc(OCC=C)nc(OCC=C)n1
inactive: [1] | [2] | [3] | [6] | [7]

C=C(C)[C@@H]1CCC2=CC(=O)C[C@@H](C)[C@]2(C)C1
inactive: [1] | [2] | [3] | [5] | [6] | [7]

CC(=O)OC(C)(C)C
inactive: [1] | [2] | [3] | [5] | [6]

CCOC(=O)Nc1ccc2c(c1)N(C(=O)CCN1CCOCC1)c1ccccc1S2
inactive: [1] | [2] | [3] | [5] | [7]

CCCc1ccc(N)cc1
not listed: [4] | [9] | [10]
inactive: all other assays above

O=C(O)/C=C/c1ccc(/C=C/C(=O)O)cc1
inactive: [1] | [2] | [3] | [6]

CC(C)[C@H](N)C(=O)OCCOCn1cnc2c(=O)[nH]c(N)nc21
inactive: [1] | [9] | [3] | [4] | [6]

Oc1ccc2c(c1)OC[C@@H](N1CCC(O)(c3ccc(F)cc3)CC1)[C@H]2O
inactive: [1] | [2] | [3] | [5] | [6] | [7]

NS(=O)(=O)c1cc2c(cc1C(F)(F)F)NC(Cc1ccccc1)NS2(=O)=O (stereo unspecified)
inactive: [1] | [2] | [9] | [6] | [7] | [8]

NS(=O)(=O)c1cc2c(cc1Cl)NC(CSCc1ccccc1)=NS2(=O)=O
not listed: [9] | [10]
inactive: all other assays above

CC(C)(C)N(CCO)CCO
not listed: [9]
inactive: all other assays above

O=Cc1ccccc1[N+](=O)[O-]
not listed: [4] | [9] | [10]
inactive: all other assays above

O=C(O)/C=C/c1ccc(Cn2ccnc2)cc1
not listed: [9]
inactive: all other assays above

CC(C)(O)C(=O)c1ccc(OCCO)cc1
inactive: [1] | [2] | [6]

OCc1ccccn1
inactive: [1] | [2] | [3] | [5] | [6]

COC(=O)C1=C(C)NC(C)=C(C(=O)OCC(C)=O)C1c1ccccc1[N+](=O)[O-] (stereo unspecified)
not listed: [2]
inactive: all other assays above

Cc1c(F)cc2c(=O)c(C(=O)O)cn3c2c1CCC3C (stereo unspecified)
inactive: [1] | [2] | [9] | [6] | [7] | [8]

CCCCOCC(C)OCC(C)O (stereo unspecified)
not listed: [9]
inactive: all other assays above

Nc1nc(F)nc2c1ncn2[C@@H]1O[C@H](CO)[C@@H](O)[C@@H]1O
inactive: [1] | [2] | [3] | [6]

CC(C)CCCC(C)NCCC(C)C (stereo unspecified)
not listed: [4] | [9] | [10]
inactive: all other assays above

NCCN1CCNC1=O
not listed: [4] | [9] | [10]
inactive: all other assays above

COCc1ccc(COC)cc1
not listed: [2] | [7]
inactive: all other assays above

C=CC(=O)N1CCOCC1
not listed: [2] | [8]
inactive: all other assays above

c1ccc2cnncc2c1
inactive: [1] | [9] | [3] | [5] | [6] | [7]

C#CC(O)CCCCC (stereo unspecified)
inactive: [1] | [9] | [5] | [6]

CC(C)(C)C(=O)/C=C/c1ccc(Cl)cc1
not listed: [2] | [3] | [8]
inactive: all other assays above

C=CCn1c(=O)n([C@@H]2O[C@H](CO)[C@@H](O)[C@H]2O)c2nc(N)[nH]c(=O)c21
inactive: [1] | [9] | [4] | [5] | [10] | [6]

CC1CCN(CCCC(=O)c2ccc(F)cc2)CC1
inactive: [1] | [9] | [4] | [5] | [10] | [6]

OCC(CO)(CO)COCC(CO)(CO)CO
not listed: [2] | [3]
inactive: all other assays above

O=C(CCOCCOCCOCCOCCC(=O)Nc1c(I)cc(I)c(C(=O)O)c1I)Nc1c(I)cc(I)c(C(=O)O)c1I
inactive: [1] | [9] | [5] | [6] | [7] | [8]
